The campaign covered roughly 5,500 compounds. About 2,000 (36%) were called active. Inconclusive results (about 18%) are left out. Cut-off read from the data, not from the text of the source: active = normalized growth mostly below about 0.91 (no sharp cut-off); inconclusive = no clear call, values can overlap the other calls; inactive = mostly above about 0.92. The list shows a part of the results.
Experiment: chemical genetic growth profiling, strain panel (AID 1159580);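 note: tested at 20 µM; growth read once vehicle control cultures reached saturation at 30 °C; 1 = growth at the plate median or of vehicle wells; lower values mean less growth of the strain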
Details: growth OD

Measured: normalized growth

NCC(=O)CCC(=O)O
inactive: S. cerevisiae deletion strains, locus YJR075W, strain HOC1, hits give low values 1.02 | S. cerevisiae deletion strains, locus YKL009W, strain mrt4, hits give low values 1.07 | S. cerevisiae deletion strains, locus YKL068W, hits give low values 0.995 | S. cerevisiae deletion strains, locus YKL085W, strain MDH1 (second series), hits give low values 0.997 | S. cerevisiae deletion strains, locus YKL085W, strain MDH1, hits give low values 0.997 | S. cerevisiae deletion strains, locus YKL160W, strain elf1, hits give low values 0.98 | S. cerevisiae deletion strains, locus YKL190W, strain CNB1, hits give low values 1.01 | S. cerevisiae deletion strains, locus YKR001C, strain vps1, hits give low values 0.982 | S. cerevisiae deletion strains, locus YKR026C, strain gcn3, hits give low values 0.981 | S. cerevisiae deletion strains, locus YKR091W, strain srl3, hits give low values 0.981 | S. cerevisiae deletion strains, locus YLL001W, strain dnm1, hits give low values 0.93 | S. cerevisiae deletion strains, locus YLL026W, hits give low values 0.982 | S. cerevisiae deletion strains, locus YLL041C, strain sdh2, hits give low values 0.987 | S. cerevisiae deletion strains, locus YLR027C, strain aat2, hits give low values 0.98 | S. cerevisiae deletion strains, locus YLR039C, strain RIC1, hits give low values 1.03 | S. cerevisiae deletion strains, locus YLR058C, strain SHM2, hits give low values 1.01 | S. cerevisiae deletion strains, locus YLR102C, strain apc9, hits give low values 0.983 | S. cerevisiae deletion strains, locus YLR113W, strain HOG1, hits give low values 1.03 | S. cerevisiae deletion strains, locus YLR221C, strain rsa3, hits give low values 1.03 | S. cerevisiae deletion strains, locus YLR258W, strain gsy2, hits give low values 0.994 | S. cerevisiae deletion strains, locus YLR262C, strain YPT6 (second series), hits give low values 0.958 | S. cerevisiae deletion strains, locus YLR262C, strain YPT6, hits give low values 1.05 | S. cerevisiae deletion strains, locus YLR268W, strain sec22, hits give low values 0.953 | S. cerevisiae deletion strains, locus YLR320W, strain mms22, hits give low values 0.976 | S. cerevisiae deletion strains, locus YLR330W, strain CHS5, hits give low values 1.01 | S. cerevisiae deletion strains, locus YLR342W, strain FKS1 (second series), hits give low values 1.03 | S. cerevisiae deletion strains, locus YLR342W, strain FKS1, hits give low values 0.959 | S. cerevisiae deletion strains, locus YLR357W, strain rsc2, hits give low values 0.954 | S. cerevisiae deletion strains, locus YLR370C, strain arc18, hits give low values 1.01 | S. cerevisiae deletion strains, locus YLR371W, strain rom2, hits give low values 0.988 | S. cerevisiae deletion strains, locus YLR384C, strain iki3, hits give low values 0.997 | S. cerevisiae deletion strains, locus YLR418C, strain cdc73, hits give low values 0.994 | S. cerevisiae deletion strains, locus YML016C, strain PPZ1, hits give low values 1.01 | S. cerevisiae deletion strains, locus YML032C, strain rad52, hits give low values 0.981 | S. cerevisiae deletion strains, locus YML120C, strain ndi1, hits give low values 0.983 | S. cerevisiae deletion strains, locus YML124C, strain tub3, hits give low values 0.997 | S. cerevisiae deletion strains, locus YMR058W, strain fet3, hits give low values 0.984 | S. cerevisiae deletion strains, locus YMR078C, strain ctf18, hits give low values 0.991 | S. cerevisiae deletion strains, locus YMR125W, strain sto1, hits give low values 0.977 | S. cerevisiae deletion strains, locus YMR129W, hits give low values 0.99 | S. cerevisiae deletion strains, locus YMR205C, strain PFK2, hits give low values 0.976 | S. cerevisiae deletion strains, locus YMR223W, strain ubp8, hits give low values 0.998 | S. cerevisiae deletion strains, locus YMR231W, strain pep5, hits give low values 0.972 | S. cerevisiae deletion strains, locus YMR263W, strain SAP30, hits give low values 1.01 | S. cerevisiae deletion strains, locus YMR307W, strain GAS1, hits give low values 1.05 | S. cerevisiae deletion strains, locus YNL067W, strain RPL9B, hits give low values 0.997 | S. cerevisiae deletion strains, locus YNL071W, strain lat1, hits give low values 0.995 | S. cerevisiae deletion strains, locus YNL128W, strain TEP1, hits give low values 1.02 | S. cerevisiae deletion strains, locus YNL153C, strain GIM3, hits give low values 1 | S. cerevisiae deletion strains, locus YNL183C, strain NPR1, hits give low values 0.986 | S. cerevisiae deletion strains, locus YNL209W, strain ssb2, hits give low values 0.997 | S. cerevisiae deletion strains, locus YNL233W, strain BNI4, hits give low values 1.02 | S. cerevisiae deletion strains, locus YNL248C, strain rpa49, hits give low values 1 | S. cerevisiae deletion strains, locus YNL250W, strain rad50, hits give low values 0.993 | S. cerevisiae deletion strains, locus YNL271C, strain bni1, hits give low values 0.98 | S. cerevisiae deletion strains, locus YNL298W, strain CLA4, hits give low values 0.984 | S. cerevisiae deletion strains, locus YNL307C, strain MCK1, hits give low values 1 | S. cerevisiae deletion strains, locus YNL322C, strain KRE1 (second series), hits give low values 0.964 | S. cerevisiae deletion strains, locus YNL322C, strain KRE1, hits give low values 1.02 | S. cerevisiae deletion strains, locus YNR049C, strain mso1, hits give low values 0.981 | S. cerevisiae deletion strains, locus YNR052C, strain pop2, hits give low values 0.988 | S. cerevisiae deletion strains, locus YOL006C, strain TOP1, hits give low values 0.983 | S. cerevisiae deletion strains, locus YOL012C, strain htz1 0.968 | S. cerevisiae deletion strains, locus YOL147C, strain pex11, hits give low values 0.993 | S. cerevisiae deletion strains, locus YOR001W, strain rrp6, hits give low values 0.994 | S. cerevisiae deletion strains, locus YOR061W, strain CKA2, hits give low values 1.01 | S. cerevisiae deletion strains, locus YOR069W, strain VPS5, hits give low values 1.01 | S. cerevisiae deletion strains, locus YOR070C, strain gyp1, hits give low values 0.989 | S. cerevisiae deletion strains, locus YOR080W, strain dia2, hits give low values 0.976 | S. cerevisiae deletion strains, locus YOR083W, strain WHI5, hits give low values 0.954 | S. cerevisiae deletion strains, locus YOR106W, strain vam3, hits give low values 0.956 | S. cerevisiae deletion strains, locus YOR136W, strain idh2, hits give low values 0.992 | S. cerevisiae deletion strains, locus YOR144C, strain elg1, hits give low values 0.986 | S. cerevisiae deletion strains, locus YOR184W, strain ser1, hits give low values 0.976 | S. cerevisiae deletion strains, locus YOR231W, strain MKK1, hits give low values 1.04 | S. cerevisiae deletion strains, locus YOR265W, strain rbl2, hits give low values 0.988 | S. cerevisiae deletion strains, locus YOR270C, strain vph1, hits give low values 1.01 | S. cerevisiae deletion strains, locus YOR290C, strain snf2, hits give low values 1.01 | S. cerevisiae deletion strains, locus YOR316C, strain cot1, hits give low values 0.989 | S. cerevisiae deletion strains, locus YPL051W, strain arl3, hits give low values 0.997 | S. cerevisiae deletion strains, locus YPL055C, strain LGE1, hits give low values 1.03 | S. cerevisiae deletion strains, locus YPL078C, strain atp4, hits give low values 0.948 | S. cerevisiae deletion strains, locus YPL106C, strain sse1, hits give low values 0.998 | S. cerevisiae deletion strains, locus YPL240C, strain hsp82, hits give low values 0.985 | S. cerevisiae deletion strains, locus YPL241C, strain CIN2, hits give low values 1 | S. cerevisiae deletion strains, locus YPL256C, strain CLN2, hits give low values 1.03 | S. cerevisiae deletion strains, locus YPR119W, strain clb2, hits give low values 0.983 | S. cerevisiae deletion strains, locus YPR141C, strain kar3, hits give low values 0.993 | S. cerevisiae deletion strains, locus YPR163C, strain tif3, hits give low values 0.981 | S. cerevisiae deletion strains, locus YPR167C, strain met16, hits give low values 0.986 | S. cerevisiae deletion strains, strain wtn01, hits give low values 0.99 | S. cerevisiae strains, strain wild type, hits give low values 1.01
